The target in assay [1] is D(1A) dopamine receptor (Homo sapiens) (UniProt P21728). Description: HTS Assay for Allosteric Agonists of the Human D1 Dopamine Receptor: Primary Screen for Agonists (AID 488981). Further: 0% is about no effect. The settings on record: Inducible HEK293 T-REx D1 cells, calcium-flux fluorescence, 180 s kinetic; series mostly up to 41.8 µM. Put shortly: (§1)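 Tetracycline-induced HEK293 T-REx cells force-coupled to calcium signalling were incubated overnight at 30 C and dye-loaded at room temperature. Calcium flux over 180 s after compound addition flagged agonists; a further 180 s read after EC20 dopamine flagged potentiators.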

Assay [2] shares this target. Description: HTS Assay for Allosteric Agonists of the Human D1 Dopamine Receptor: Primary Screen for Potentiators (AID 488982). Further: 0% is about no effect. The note with it: HEK293 T-REx D1 inducible cells, calcium flux, kinetic fluorescence; series mostly up to 8.37 µM. Put shortly: as §1
Assay [3] has the same target. The assay can be described thus: HTS Assay for Allosteric Agonists of the Human D1 Dopamine Receptor: Primary Screen for Antagonists (AID 488983).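 Further: calcium flux response to an EC80 dopamine challenge measured with no-wash dye; nearly all actives have a fitted effect of over 65% in size.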 Further: potency means the concentration at half of the fitted maximal effect. The settings on record: D1 receptor cell assay, antagonist mode, qHTS titration; series mostly up to 41.8 µM. Put shortly:
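Cells are induced with tetracycline and incubated overnight at 30 C, then loaded with calcium dye for 30 to 90 minutes at room temperature. Compound addition is followed by a 180 s read, then an EC80 dopamine addition and another 180 s read.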
(Quantitative high-throughput screening tests each substance at several concentrations.)

Assay [4] in a line: Validation screen for small molecules that induce genotoxicity in human embryonic kidney (HEK293T) cells expressing luciferase-tagged ELG1 (AID 493106). Further: 0% is about no effect. The note with it: luminescence; series mostly up to 46.1 µM. The procedure, abridged:
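Luminescence from an ELG1-luciferase fusion serves as the read-out, rising when genetic stress elevates ELG1 protein. HEK293T reporter cells (2,000 per well) received 23 nL compound, incubated 16 hr at 37 °C, then ONE-Glo for 30 min at room temperature.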

In assay [5] the target is ATPase family AAA domain-containing protein 5 (Homo sapiens) (UniProt Q96QE3). The assay can be described thus: Validation screen for small molecules that inhibit ELG1-dependent DNA repair in human embryonic kidney (HEK293T) cells expressing luciferase-tagged ELG1 (AID 493107). Further: nearly all actives have a fitted effect of over 70% in size. Further: potency means the concentration at half of the fitted maximal effect. The settings on record: HEK293T ELG1-luciferase level, luminescence, 5-fluorouridine co-treatment, 16 h; series mostly up to 46.1 µM. Put shortly: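 Luminescence from ONE-Glo, developed 30 min at room temperature, served as read-out of ELG1-luciferase levels. Beforehand, reporter HEK293T cells received 5-fluorouridine plus test compound for 16 hr at 37 °C.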

In assay [6] the target is Thyrotropin-releasing hormone receptor (Homo sapiens) (UniProt P34981). Description: qHTS for Small Molecule Agonists and Allosteric Enhancers of Human TRH Receptor: Validation Screen for Agonists (AID 493127;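 active means calcium activation more than 3 SD above the typical response in the agonist read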;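 further: intracellular calcium rise by fluo-8 fluorescence before TRH EC20 addition; 0% is about no effect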). The note with it: TRH receptor agonist cell assay; at 2 µM; stronger effect = higher value. Put shortly: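 Cells 2000/well, 10% FCS, 18 h 33.5C/5% CO2 → fluo-8 Ca dye, RT 30 min–1.5 h → FDSS baseline 10 × 1 s → compound added → 230 cycles (1 s/cycle) agonist mode. TRH controls.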

The nature of assay [7]: qHTS for Inhibitors of Cell Surface uPA Generation: Validation Assay (AID 493164). Further: 0% is about no effect. The note with it: mouse cells, plasminogen activation; series mostly up to 38.3 µM. The procedure, abridged: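 RAW 264.7 cells (4000/well) were plated overnight, then exposed for 18 h at 37 C, 5% CO2 to compounds in a 7-point 1:5 titration (2.45 nM–38.3 uM final). Intracellular ATP was read by ATP-Lite luminescence.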

The nature of assay [8]: Nrf2 qHTS screen for inhibitors: Validation (AID 493153; active means well fitted inhibition curve with a large enough effect in the main read-out, with a control signal flat, not every such curve was filed as active). The settings on record: A549 ARE-Fluc reporter, 18-24 h; Potency: luciferase luminescence; viability change: measured here: cytotoxicity max response; luciferase luminescence, at 46.1 µM (top of the series). The procedure, abridged:
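Luminescence from an ARE-firefly luciferase reporter in A549 cells gives Nrf2 inhibition; an earlier CellTiter-Fluor fluorescent read flags cytotoxicity. Cells in 5% FBS OPTI-MEM received compound dilution series for 18-24 h at 37°C.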

Results filed as inconclusive are left out. Calls of active or inactive are those of the source. Unless noted, the call rests on the fitted dose curve; in most records, active means well fitted curve in the direction sought with a large enough effect; inconclusive means small, poorly fitted or top-dose-only effect, or another doubt; inactive means no such curve, though single readings can be large; an effect the other way counts as inactive or inconclusive.

Chain of Thyrotropin-releasing hormone receptor (Homo sapiens) (P34981 whole entry, looked up): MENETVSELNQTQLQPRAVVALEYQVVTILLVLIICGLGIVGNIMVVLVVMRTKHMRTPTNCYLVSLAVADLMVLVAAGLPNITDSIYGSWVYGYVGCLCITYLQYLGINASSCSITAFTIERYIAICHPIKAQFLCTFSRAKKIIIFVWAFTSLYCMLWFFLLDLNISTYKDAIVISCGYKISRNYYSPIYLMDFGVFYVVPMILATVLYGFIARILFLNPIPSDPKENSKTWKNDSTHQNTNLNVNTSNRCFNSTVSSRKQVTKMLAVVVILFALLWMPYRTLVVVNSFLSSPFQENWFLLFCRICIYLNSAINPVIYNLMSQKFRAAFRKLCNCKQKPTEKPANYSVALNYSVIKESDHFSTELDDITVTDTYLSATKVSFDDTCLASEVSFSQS
Chain of ATPase family AAA domain-containing protein 5 (Homo sapiens) (Q96QE3 whole entry, looked up, the tested form may be a part): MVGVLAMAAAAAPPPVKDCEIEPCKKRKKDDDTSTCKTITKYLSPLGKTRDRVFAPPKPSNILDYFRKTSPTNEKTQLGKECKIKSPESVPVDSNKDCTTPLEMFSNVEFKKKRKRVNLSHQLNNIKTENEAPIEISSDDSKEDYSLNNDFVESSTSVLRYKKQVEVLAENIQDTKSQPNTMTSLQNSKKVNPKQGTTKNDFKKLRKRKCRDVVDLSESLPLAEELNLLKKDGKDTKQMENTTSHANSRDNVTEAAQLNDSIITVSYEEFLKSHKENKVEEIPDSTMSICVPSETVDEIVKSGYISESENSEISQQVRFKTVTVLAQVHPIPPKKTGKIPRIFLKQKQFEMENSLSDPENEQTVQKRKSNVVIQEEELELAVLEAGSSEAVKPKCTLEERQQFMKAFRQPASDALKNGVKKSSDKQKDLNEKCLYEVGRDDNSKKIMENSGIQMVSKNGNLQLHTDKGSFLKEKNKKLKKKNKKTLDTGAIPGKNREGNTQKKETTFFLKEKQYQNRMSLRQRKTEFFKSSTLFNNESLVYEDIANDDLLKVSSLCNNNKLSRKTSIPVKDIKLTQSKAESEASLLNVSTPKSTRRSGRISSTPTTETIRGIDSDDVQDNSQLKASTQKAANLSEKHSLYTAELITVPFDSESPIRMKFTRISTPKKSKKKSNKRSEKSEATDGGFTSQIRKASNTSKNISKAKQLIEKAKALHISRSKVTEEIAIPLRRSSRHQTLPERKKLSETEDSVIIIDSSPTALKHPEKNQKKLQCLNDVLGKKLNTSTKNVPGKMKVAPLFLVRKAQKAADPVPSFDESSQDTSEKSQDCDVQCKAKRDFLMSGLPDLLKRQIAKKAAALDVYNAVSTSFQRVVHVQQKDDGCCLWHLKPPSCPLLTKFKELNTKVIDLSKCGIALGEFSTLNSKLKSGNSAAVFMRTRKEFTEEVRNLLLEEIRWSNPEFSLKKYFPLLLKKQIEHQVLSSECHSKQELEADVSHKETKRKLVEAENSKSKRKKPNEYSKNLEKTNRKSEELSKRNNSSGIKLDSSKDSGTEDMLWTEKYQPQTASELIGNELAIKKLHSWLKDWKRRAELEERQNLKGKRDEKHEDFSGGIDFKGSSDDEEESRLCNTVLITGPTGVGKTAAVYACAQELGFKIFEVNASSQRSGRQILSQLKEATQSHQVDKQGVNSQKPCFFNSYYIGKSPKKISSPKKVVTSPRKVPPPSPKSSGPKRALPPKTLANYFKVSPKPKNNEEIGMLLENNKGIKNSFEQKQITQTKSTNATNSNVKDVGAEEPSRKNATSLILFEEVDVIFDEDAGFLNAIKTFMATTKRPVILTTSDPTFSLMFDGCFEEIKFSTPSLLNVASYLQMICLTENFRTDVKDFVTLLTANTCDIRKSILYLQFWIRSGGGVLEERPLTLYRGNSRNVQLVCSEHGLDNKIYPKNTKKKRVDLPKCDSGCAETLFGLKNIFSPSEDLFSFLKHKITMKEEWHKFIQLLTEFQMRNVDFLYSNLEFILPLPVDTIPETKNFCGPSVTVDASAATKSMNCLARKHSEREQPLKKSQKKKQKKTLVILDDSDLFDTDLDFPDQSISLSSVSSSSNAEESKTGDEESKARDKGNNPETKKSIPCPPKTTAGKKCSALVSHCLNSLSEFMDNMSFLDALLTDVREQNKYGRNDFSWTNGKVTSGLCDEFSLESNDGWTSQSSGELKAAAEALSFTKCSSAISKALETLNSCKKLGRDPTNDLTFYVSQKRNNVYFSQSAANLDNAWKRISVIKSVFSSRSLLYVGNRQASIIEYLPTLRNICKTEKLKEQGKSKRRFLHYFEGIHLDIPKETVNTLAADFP
Chain of D(1A) dopamine receptor (Homo sapiens) (P21728 whole entry, looked up): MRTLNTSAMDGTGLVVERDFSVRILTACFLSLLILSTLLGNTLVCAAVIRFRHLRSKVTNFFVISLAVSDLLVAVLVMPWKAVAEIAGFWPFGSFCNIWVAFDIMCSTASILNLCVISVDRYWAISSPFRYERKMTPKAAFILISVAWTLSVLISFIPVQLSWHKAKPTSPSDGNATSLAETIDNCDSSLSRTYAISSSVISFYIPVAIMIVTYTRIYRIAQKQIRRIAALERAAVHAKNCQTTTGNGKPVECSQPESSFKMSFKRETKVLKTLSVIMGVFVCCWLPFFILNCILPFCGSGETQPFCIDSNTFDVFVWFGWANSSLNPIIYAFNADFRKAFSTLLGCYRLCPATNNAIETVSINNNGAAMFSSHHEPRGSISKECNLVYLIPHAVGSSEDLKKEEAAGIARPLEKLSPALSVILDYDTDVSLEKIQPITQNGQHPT

As to `Cc1[nH]c2ccc(O)cc2c1CCN`, the Potency entry in assay [1], in assay [2], in assay [3], in assay [4] and in assay [5] was “inactive” in each case. Besides, in assay [6], the activation was 0.812% (inactive). Further, in assay [7], the molecule was called inactive.
Consider `CCCn1c(=O)c2[nH]c(C3CCCC3)nc2n(CCCOC(=O)c2ccc(S(=O)(=O)F)cc2)c1=O`, for which the Potency result in assay [1], in assay [2], in assay [3], in assay [4] and in assay [5] was “inactive” each time. For the same molecule, the activation in assay [6] is -5.75% (inactive). Moreover, the result in assay [7] was inactive.
With `NCC(CP(=O)(O)O)c1ccc(Cl)cc1` (configuration not stated), the Potency result in assay [1], in assay [2], in assay [3], in assay [4] and in assay [8] was “inactive” each time. The activation in assay [6] is 0.5% (inactive). Moreover, in assay [8], the viability change worked out at 3.89%. Besides, the molecule was classed as inactive in assay [7].
On to `N[C@@H](Cn1ccc(=O)[nH]c1=O)C(=O)O`, for which the Potency result in assay [1], in assay [2], in assay [3], in assay [4] and in assay [5] was “inactive” each time. For the same molecule, the molecule was called inactive in assay [7].
`CC(C)(O)[C@@H]1C2OC(=O)[C@@H]1[C@]1(O)C[C@H]3O[C@]34C(=O)O[C@H]2[C@]14C` (tested in a mixture with another compound): the Potency result in assay [1], in assay [2], in assay [3], in assay [4], in assay [5] and in assay [8] was “inactive” each time. The viability change in assay [8] was -3%. Further, the molecule was called inactive in assay [7].
For the molecule `COc1ccc2c(c1)/C(=C/c1cnc[nH]1)C(=O)N2`, the Potency entry in assay [1], in assay [2] and in assay [3] was “inactive” in each case. In assay [6], the activation is 0.562% (inactive). Also, the result in assay [7] was inactive.
As to `COc1ccc2c(c1)[C@@]13CCCC[C@H]1[C@@H](C2)NCC3`, the Potency result in assay [1], in assay [2], in assay [3], in assay [4] and in assay [5] was “inactive” throughout. The activation in assay [6] was 0.0625% (inactive). Further, in assay [7], the outcome was inactive.
`CCCCCCC(C)(C)c1ccc([C@@H]2C[C@H](O)CC[C@H]2CCCO)c(O)c1`: the Potency result in assay [1], in assay [3], in assay [4] and in assay [8] was “inactive” each time. In addition, the Potency in assay [5] is 16.4 µM (active). Moreover, in assay [6], the activation was 1.06% (inactive). Also, in assay [8], the viability change came to 3.03%. Besides, the call in assay [7] was inactive.
For `Nc1ccc(CCN2CCN(c3cccc(C(F)(F)F)c3)CC2)cc1`, the Potency result in assay [1], in assay [2], in assay [4], in assay [5] and in assay [8] was “inactive” in each case. For the same molecule, the activation in assay [6] was 2.19% (inactive). Besides, in assay [8], the viability change turned out to be 0.0372%. The molecule was called inactive in assay [7].
For the molecule `CCCN(CCC)[C@@H]1CCc2cccc(O)c2C1`, the Potency entry in assay [1], in assay [2], in assay [3], in assay [4] and in assay [5] was “inactive” throughout. The activation in assay [6] is 0.5% (inactive). In addition, the molecule was classed as inactive in assay [7].
For the molecule `NC(Cc1ccc(N(CCCl)CCCl)cc1)C(=O)O` (configuration not stated), the Potency result in assay [1], in assay [2], in assay [3] and in assay [5] was “inactive” in each case. Moreover, in assay [6], the activation is -0.125% (inactive). In assay [7], the molecule was classed as inactive.
`NCCc1c[nH]c2ccc(C(N)=O)cc12`: the Potency entry in assay [1], in assay [3], in assay [4] and in assay [5] was “inactive” throughout. The activation in assay [6] is 1.5% (inactive). In addition, the outcome in assay [7] was inactive.
For the molecule `C[N+]1(C)CCc2cc3c(cc2[C@H]1[C@@H]1OC(=O)c2c1ccc1c2OCO1)OCO3`, the Potency entry in assay [1], in assay [2], in assay [3], in assay [4], in assay [5] and in assay [8] was “inactive” throughout. In addition, in assay [8], the viability change was -0.563%. The molecule was classed as inactive in assay [7].
Take `C/C(O)=C(\C#N)C(=O)Nc1cc(Br)ccc1Br`: the Potency result in assay [1], in assay [2], in assay [3] and in assay [4] was “inactive” in each case. Besides, the activation in assay [6] is 0.0625% (inactive). In addition, the call in assay [7] was inactive.
Regarding `NCCc1ccc(S(=O)(=O)F)cc1`, the Potency result in assay [1], in assay [2], in assay [3] and in assay [4] was “inactive” in each case. Also, in assay [6], the activation is 1.25% (inactive). Moreover, the molecule was classed as inactive in assay [7].
For `C[C@@H]1O[C@H](C[N+](C)(C)C)CS1`, the Potency entry in assay [1], in assay [2], in assay [3], in assay [4] and in assay [8] was “inactive” throughout. In addition, the activation in assay [6] was 11.2% (inactive). The viability change in assay [8] was 8.63%. The call in assay [7] was inactive.
Regarding `CCCN1CCC[C@@H](c2cccc(O)c2)C1`, the Potency result in assay [1], in assay [2], in assay [4], in assay [5] and in assay [8] was “inactive” throughout. The Potency in assay [3] is 11.2 µM (active). For the same molecule, the viability change in assay [8] was -15.6%. In addition, the molecule was called inactive in assay [7].
On to `CCCC[N+]1(C)C2CC(OC(=O)[C@H](CO)c3ccccc3)CC1C1OC12` (some centres not stated), for which the Potency result in assay [1], in assay [2], in assay [3], in assay [4] and in assay [5] was “inactive” each time. Besides, the molecule was called inactive in assay [7].
Take `N#CCCN`: the Potency entry in assay [1], in assay [2], in assay [3], in assay [4] and in assay [8] was “inactive” in each case. For the same molecule, the viability change in assay [8] was -4.25%. For the same molecule, the molecule was called inactive in assay [7].
On to `CO[C@H]1CC=C2CCN3CCC4=C(CC(=O)OC4)[C@]23C1`, for which the Potency result in assay [1], in assay [2], in assay [3], in assay [4], in assay [5] and in assay [8] was “inactive” in each case. Besides, the viability change in assay [8] is -2.68%. Besides, the call in assay [7] was inactive.
As for `COc1ccc2[nH]cc(CCN)c2c1`, the Potency result in assay [1], in assay [2], in assay [3], in assay [4] and in assay [5] was “inactive” each time. For the same molecule, in assay [6], the activation was -2.62% (inactive). Further, the result in assay [7] was inactive.
With `NC(=O)c1cc(N2CC2)c([N+](=O)[O-])cc1[N+](=O)[O-]`, the Potency entry in assay [1], in assay [2], in assay [3], in assay [4] and in assay [5] was “inactive” in each case. Moreover, the activation in assay [6] is 0.0625% (inactive). Besides, in assay [7], the call was inactive.
Consider `O=[N+]([O-])c1ccc2nc(N3CCNCC3)ccc2c1`, for which the Potency result in assay [1], in assay [2] and in assay [5] was “inactive” in each case. In addition, the activation in assay [6] was 1.44% (inactive). In assay [7], the outcome was inactive.
Consider `CN(N=O)c1cc(O)ccc1O`, for which the Potency result in assay [1], in assay [2], in assay [3], in assay [4] and in assay [5] was “inactive” each time. In addition, the activation in assay [6] was -2.69% (inactive). The outcome in assay [7] was inactive.
Regarding `COc1cc(CC(C)N)c(OC)cc1I` (configuration not stated), the Potency entry in assay [1], in assay [2], in assay [3] and in assay [4] was “inactive” in each case. In assay [6], the activation was 0.562% (inactive). The outcome in assay [7] was inactive.
In the case of `NC(CCCCCP(=O)(O)O)C(=O)O` (configuration not stated), the Potency result in assay [1], in assay [2], in assay [3], in assay [4] and in assay [5] was “inactive” each time. In addition, the activation in assay [6] was 0.312% (inactive). Besides, the result in assay [7] was inactive.
With `NNC(=O)c1ccc(O)cc1`, the Potency entry in assay [1], in assay [3], in assay [4], in assay [5] and in assay [8] was “inactive” each time. Also, the activation in assay [6] is 0.375% (inactive). Moreover, the viability change in assay [8] worked out at 6.63%. Further, the call in assay [7] was inactive.

These data come from PubChem BioAssay (NCATS).
